# Screening data as filed in PubChem.
# Only some compounds are listed: those with a hit (about 18% of all), similar ones and a draw of the others.
# TDP1 cell CPT – growth inhibition of DT40 Tdp1-/-;hTDP1 cells with camptothecin (screen for TDP1 inhibitors). chicken DT40 Tdp1-/-;hTDP1 cells + 20 nM CPT, ATP luminescence, 48 h. Potency, µM (series often up to 46.2 µM), inactives show top-dose activity change, negative = growth inhibition, most hits filed as inhibitors. 420,000 tested, 12% active; further: potency means the concentration at half of the fitted maximal effect; nearly all actives have a fitted effect of over 55% in size
#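 Cell growth measured by CellTiter-Glo luminescence after a minimum 48 h, 37 C compound exposure with 20 nM CPT in Tdp1-knockout DT40 cells stably expressing hTDP1, seeded 400/well; qHTS titration format.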
# CtBP-E1A inh – blocks the CtBP interaction with E1A; AlphaScreen GST-E1A/His-CtBP binding, 1536-well; active compounds read low; 340,000 tested, 0.49% active; activity change, % (no concentration beside the values); in the data active means activity change below about -65%; inconclusive means mostly about -30% to -63%
#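 Protein mix (5X: 125 nM each GST-E1A, His-CtBP) was incubated with pinned compound 2 h at 37 deg C in dark, in 50 mM Tris pH 8.0 buffer with 300 mM NaCl. Glutathione donor and nickel acceptor beads followed; AlphaScreen signal read after 1 h.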
# IL1B secr inh – inflammasome signaling inhibition, IL-1 beta readout | activity change, % at 57.5 µM | THP-1 LPS/ATP IL-1B secretion, AlphaLISA, 16 h; active compounds read low | AID 743279 | 360,000 tested, 4.7% active; in the data active means activity change below about -50%; inconclusive means mostly about -30% to -49%
#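 Secreted IL-1B measured by AlphaLISA bead assay after 16 h compound exposure of THP-1 cells; compounds (final up to 57.5 uM) added 1 h before LPS (250 ng/mL) and ATP (1.25 mM) stimulation; lower signal means less secretion.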
# TDP1 cell noCPT – qHTS for Inhibitors of human tyrosyl-DNA phosphodiesterase 1 (TDP1): qHTS in cells in absence of CPT; Potency, µM (doses to about 46.2 µM), for inactives: top-dose activity change, negative = growth inhibition, usual class: inhibitors; 420,000 tested, 15% active; AID 686978, 2013; DT40 Tdp1-/- hTDP1 cells, no CPT, ATP luminescence, 48 h; further: potency means the concentration at half of the fitted maximal effect; nearly all actives have a fitted effect of over 55% in size
#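 Growth of hTDP1-complemented DT40 Tdp1-knockout cells is measured by ATP luminescence after at least 48 hr compound exposure at 37 °C, with DMSO substituting for the 20 nM CPT used in the parallel screen.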
# Six1-Eya2 inh – Six1/Eya2 interaction inhibition. Q15475+O00167. AlphaScreen GST-Six1/His-Eya2 binding, biochemical; active compounds read low. activity change, % (no concentration beside the values). 360,000 tested, 0.56% active. AID 651725; in the data active means activity change below about -65%; inconclusive means mostly about -30% to -63%
#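 GST-Six1 + His-Eya2 (5X stock: 250/500 nM); Tris pH 8.0, 300 mM NaCl, 0.05% BSA, 0.02% Tween 20; GSH donor/Ni acceptor beads; 1 h 37 °C dark; AlphaScreen readout.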
# TDP1 inh – blocks human tyrosyl-DNA phosphodiesterase 1; 350,000 tested, 0.28% active; Potency, µM (doses to about 130 µM), for inactives: at the highest dose activity change, negative = inhibition, actives largely listed as inhibitors; recombinant TDP1, AlphaScreen DNA substrate cleavage; further: potency means the concentration at half of the fitted maximal effect; nearly all actives have a fitted effect of over 40% in size
# Target sequence (Q9NUW8 whole entry, looked up): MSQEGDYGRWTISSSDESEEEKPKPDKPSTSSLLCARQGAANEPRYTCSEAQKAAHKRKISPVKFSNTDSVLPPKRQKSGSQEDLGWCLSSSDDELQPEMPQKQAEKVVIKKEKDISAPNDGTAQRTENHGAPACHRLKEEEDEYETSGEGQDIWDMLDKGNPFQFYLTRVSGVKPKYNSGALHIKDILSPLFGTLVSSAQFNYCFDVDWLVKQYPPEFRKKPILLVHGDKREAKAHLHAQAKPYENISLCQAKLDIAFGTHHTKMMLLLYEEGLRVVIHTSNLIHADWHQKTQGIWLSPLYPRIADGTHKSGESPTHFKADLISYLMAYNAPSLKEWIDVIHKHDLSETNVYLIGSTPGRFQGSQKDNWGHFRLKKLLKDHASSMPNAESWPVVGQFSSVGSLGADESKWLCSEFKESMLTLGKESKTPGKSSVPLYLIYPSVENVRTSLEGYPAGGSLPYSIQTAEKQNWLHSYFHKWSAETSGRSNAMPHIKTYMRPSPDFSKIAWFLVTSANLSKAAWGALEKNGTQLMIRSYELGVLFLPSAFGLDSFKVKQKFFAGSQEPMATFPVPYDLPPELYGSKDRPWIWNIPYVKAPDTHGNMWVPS
#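 Signal: AlphaScreen proximity between streptavidin donor and anti-FITC acceptor beads on intact substrate. Reaction: Tdp1 1 nM, substrate 15 nM final, 5 min RT after 15 min compound preincubation.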
# * marks the source's active call; other numbers are inactive results; u = inconclusive; x = no result given; [ ] = remark or other dose. Unless noted, the call rests on the fitted dose curve; in most records, active means well fitted curve in the direction sought with a large enough effect; inconclusive means small, poorly fitted or top-dose-only effect, or another doubt; inactive means no such curve, though single readings can be large; an effect the other way counts as inactive or inconclusive. On the % scale 0 is the no-effect control and ±100 the full control effect.
SMILES,TDP1 cell CPT,CtBP-E1A inh,IL1B secr inh,TDP1 cell noCPT,Six1-Eya2 inh,TDP1 inh
COc1ccc(C(c2c(NC(=O)c3ccco3)sc(C)c2C)N2CCOCC2)cc1 (configuration not stated),u,-1.9,u,u,2.7,4.5%
Cc1cc(N(C)C)c(C#N)c(=O)[nH]1,0.6%,-0.8,18.1,0.7%,-0.3,-1.0%
COc1cc(C2C(C(=O)Nc3ccccc3C)=C(C)Nc3nc(SCc4cc(C)ccc4C)nn32)ccc1O (configuration not stated),u,x,x,u,x,1.5%
CCCCOc1ccc(NC(=O)c2cc(F)c(F)cc2Cl)cc1,-1.2%,-11.9,-14.4,u,11.6,2.6%
Cc1ccc(-c2nnc(Nc3ccc(O)cc3)c3ccccc23)cc1S(=O)(=O)NCc1nc2ccccc2[nH]1,-5.0%,x,x,-12.4%,x,x
COc1ccc(O)c(/C=N/NC(=O)CSc2nnc(C)n2-c2ccccc2)c1,16.4µM*,u,64.0,18.4µM*,u,4.1%
Cc1ccccc1-n1c(/C=C/c2c(C)n(C)c3ccccc23)nc2ccccc2c1=O,6.51µM*,x,x,8.2µM*,x,-11.9%[12.3 µM]
CN1CCN(c2ncc3nc(-c4ccc(Cl)cc4)c(=O)n(C)c3n2)CC1,20.6µM*,x,x,u,x,x
Cc1cc(C)n2c(Nc3ccc4c(c3)OCCO4)c(C(C)C)nc2n1,8.2µM*,-4.1,88.8,5.8µM*,-8.6,x
C/C(=N\NC(=O)c1cccc(N/N=C(\C)c2ccco2)c1)c1ccco1,-20.2%,x,4.7,u,-5.9,8.1%
CCc1ccc(-n2c(CSc3nnnn3-c3ccccc3)nc3ccccc3c2=O)cc1,u,2.2,4.3,18.4µM*,-8.9,2.8%
O=C(CN1C(=O)S/C(=C/c2ccncc2)C1=O)Nc1ccccc1,23.1µM*,-9.9,-15.7,u,-8.7,6.3%
CCO[C@@H]1OC(C(=O)N2CCN(C)CC2)=C[C@H](c2csc3ccccc23)[C@H]1CCCO,-1.5%,-1.7,-0.5,-18.6%,5.0,0.0%
CC(C)Cc1cc(C(=O)N2CCCC(CO)(Cc3ccc(F)cc3F)C2)n[nH]1 (configuration not stated),u,x,29.8,u,-1.3,4.3%
Cc1ccc(-c2csc(C(O)(c3ccccc3)C(F)(F)F)n2)cc1C (configuration not stated),u,13.5,-0.4,16.4µM*,6.2,x
C=CC[C@H](CC(=O)N(CCO)Cc1ccccc1)C(=O)N[C@H](COC(=O)[C@H](CC=C)CC(=O)OC(C)(C)C)Cc1ccccc1,23.1µM*,-8.6,-27.0,20.6µM*,-11.2,0.6%
O=C(Cn1cc(S(=O)(=O)Cc2ccccc2Cl)c2ccccc21)NCc1ccccc1Cl,u,x,x,u,x,7.5%
CC(C)c1ccc(S(=O)(=O)N2CCN(CC(=O)c3ccc(O)c(O)c3)CC2)cc1,x,x,x,x,x,3.6%
C=C(NC(=O)C(=C)NC(=O)c1csc(C2=NC3c4csc(n4)C4NC(=O)c5csc(n5)C(C(C)(O)C(C)O)NC(=O)C5CSC(=N5)/C(=C/C)NC(=O)C(C(C)O)NC(=O)c5csc(n5)C3(CC2)NC(=O)C(C)NC(=O)C(=C)NC(=O)C(=C)NC(=O)C(C(C)C)NC2C=Cc3c(C(C)O)cc(nc3C2O)C(=O)OC4C)n1)C(N)=O (configuration not stated),1.03µM*,-11.6,-67.2*,0.92µM*,6.3,x
CCOC(=O)c1ccc(CSC(=N)N)o1,29.1µM*,-15.9,-11.5,u,2.2,-2.8%
COc1cccc(CNC(=O)C2CCCCN2S(=O)(=O)c2ccc(F)cc2)c1 (configuration not stated),u,x,x,u,x,2.6%
O=C(CSc1nnc(-c2ccc(Cl)cc2)n1Cc1ccco1)NCc1ccc2c(c1)OCO2,u,-11.8,-22.6,25.9µM*,-25.3,6.1%
CCN(C(=O)CN1CCC(C)CC1)c1c(N)n(Cc2ccccc2)c(=O)[nH]c1=O,-1.9%,-7.0,2.0,5.6%,3.1,-3.0%
CC1(C)C=C(c2ccc(C=O)s2)CC(C)(C)N1C=O,0.7%,1.8,25.6,-25.0%,14.1,5.3%
CSc1ccccc1NC(=O)CN(C)Cc1c(O)ccc2ccccc12,u,5.8,-9.6,23.1µM*,-0.9,3.8%
SMILES,TDP1 cell CPT,CtBP-E1A inh,IL1B secr inh,TDP1 cell noCPT,Six1-Eya2 inh,TDP1 inh
CC1CN(C(=O)/C(=C/c2ccco2)NC(=O)c2ccccc2)CC(C)O1 (configuration not stated),22.8%,0.0,22.8,15.4%,-8.1,x
COc1ccc(C(=O)c2c(C)oc3ccc(O)cc23)c(OC)c1,-25.0%,-1.8,u,u,8.6,x
N#Cc1nc(COc2ccc(F)cc2)oc1N1CCC(Cc2ccccc2)CC1,u,-21.6,u,u,-22.3,-8.4%
COc1ccc(/C(C)=N/N=C(N)N)c(OC)c1,18.4µM*,3.0,5.7,-25.6%,4.1,2.7%
COc1ccc(CCNC(=O)c2sc3nc4n(c(=O)c3c2C)CCC4)cc1,-22.0%,-18.7,-13.2,u,-6.7,x
c1csc(COc2ccccc2CNC2CCCCC2)c1,u,4.9,-72.6*,u,1.0,5.5%
CC(C)C[C@H]1CNC(=O)C(=O)N1C[C@H]1CCCN1C[C@H](CC(C)C)N1C[C@H](Cc2ccccc2)N(CC2CCCCC2)C(=O)C1=O,-2.3%,25.7,8.9,3.1%,19.1,x
COc1ccc(-c2sc3ccccc3c2/C=C/c2ccncc2)cc1,u,10.4,-4.2,16.4µM*,2.9,-6.0%
O=C(Nc1ccc(F)cc1)c1ccc2c(=O)n3c(nc2c1)CCCCC3,u,-5.5,-13.6,16.4µM*,-6.5,2.8%
COc1ccc(N2C(=O)CC(Sc3nc4ccccc4s3)C2=O)cc1 (configuration not stated),2.91µM*,6.5,9.2,3.66µM*,0.5,1.3%
CCC(C)NC(=O)CCSc1nc(-c2ccc(OC)cc2)cc(C(F)(F)F)n1 (configuration not stated),u,x,x,16.4µM*,x,-1.1%
CCOc1ccc(CCNC(=O)COC(=O)/C=C/c2ccc(OC(F)F)c(OC)c2)cc1OCC,-22.5%,-0.5,4.3,u,-8.9,0.9%
COCC(=O)Nc1cc(=O)n(C)c(=O)n1C,2.1%,2.5,0.2,-3.7%,3.6,6.2%
Cc1ccc(Cn2cc(CCC(=O)NC3CCC(C)CC3)c3ccccc32)cc1 (configuration not stated),u,x,x,13µM*,x,5.1%
C=CCn1c(CNc2ccc(C)cc2)nnc1SCC(=O)N/N=C/c1ccc(O)cc1O,18.4µM*,-81.6*,82.1,u,-86.1*,11.0%
O=C(Nc1ccc(Cl)cc1)c1ccc2c(=O)n3c(nc2c1)CCCCC3,u,-2.4,29.3,u,-9.4,x
Cc1ccc2nc(-c3ccc(NC(=O)C(F)(F)F)cc3)sc2c1,-18.2%,x,x,u,x,x
